Laboratory results: PubChem BioAssay
The source made the active and inactive calls. Unless noted, how the calls were made is not given here.

What was measured:
[1] = HepG2 liver cancer cell viability effects, profiling panel, resazurin fluorescence, 24 h, PK04 Diversity Set (AID 1172); settings: higher = more signal
[2] = basal S. cerevisiae growth modulation, no modifier, primary screen, OD600, strain BY4716, 24 h, basal condition (AID 1173); settings: OD600, 24 h, higher = more signal, called active from +8 up or from −8 down
[3] = MM1S myeloma cell viability, profiling panel, resazurin fluorescence, basal, 24 h, PK04 Diversity Set (AID 1174); settings: higher = more signal, called active from +8 up or from −8 down;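 further: MM1S multiple myeloma cell line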
[4] = target: Dihydroorotate dehydrogenase (quinone), mitochondrial (Plasmodium falciparum (isolate 3D7)) (UniProt Q08210); test: PfDHODH enzyme inhibitors, primary screen, biochemical, C-terminal His tag, absorbance 600 nm (AID 1175); settings: DCIP absorbance 600 nm, higher = more signal, called active from +8 up or from −8 down;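 further: recombinant parasite enzyme with a five histidine tag at its C terminus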
[5] = P. aeruginosa biofilm formation inhibitors, primary screen, strain PAO1, LB-PBS medium, absorbance 600 nm (AID 1176); settings: P. aeruginosa PAO1 growth/biofilm, A600, 12 h; higher = more signal
[6] = S. cerevisiae RM11-1a growth modifiers, primary screen, strain RM11-1a, OD600, basal, 24 h (AID 1177); settings: OD600, 24 h, higher = more signal, called active from +8 up or from −8 down;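 further: cultures grown under basal conditions with no added stressor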
[7] = E. coli acrAB mutant growth effects, primary screen, E. coli filamentation inducers, strain DRC39, OD650, 24 h (AID 1178); settings: higher = more signal, called active from +8 up or from −8 down;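 further: growth measured as culture turbidity by optical density at 650 nm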
[8] = E. coli acrAB mutant growth effects, primary screen, E. coli filamentation inducers, strain DRC39, OD650, 48 h (AID 1179);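 further: screen aims at cell division blockers that make cells filament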; settings: E. coli DRC39 delta-acrAB growth, higher = more signal, called active from +8 up or from −8 down
[9] = RPMI8226 myeloma cell viability, profiling panel, resazurin fluorescence, basal, 24 h, PK04 Diversity Set (AID 1180); settings: higher = more signal;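 further: RPMI8826 multiple myeloma cell line at 5000 cells per well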
[10] = target: E3 ubiquitin-protein ligase XIAP (Homo sapiens) (UniProt P98170); test: XIAP binders, primary screen, biophysical, small-molecule microarray, fluorescence 635 nm (AID 1181); settings: small-molecule microarray binding, higher = more signal;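 further: score merges 667 nm emission and signal to noise over triplicate slides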
[11] = system: XIP peptide (Xip251-270) binding; test: small-molecule binders of XIP peptide, primary screen, biochemical, small-molecule microarray, fluorescence 635/667 nm, 0.1 µg/mL protein (AID 1182); settings: fluorescent protein binding, 635 nm, higher = more signal, called active from +8 up or from −8 down
XIP peptide (Xip251-270) = test: small-molecule binders of XIP peptide, primary screen, biochemical, small-molecule microarray, fluorescence 635/667 nm, 0.5 µg/mL protein (AID 1183); settings: small-molecule microarray binding, fluorescence 635 nm; higher = more signal
[12] = Plasmodium falciparum growth inhibition, primary screen, strain 3D7, DAPI fluorescence, 100 nL (AID 1184);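 further: parasites grown inside human red blood cells in medium with human serum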; settings: P. falciparum 3D7 growth, 3 d, higher = more signal
[13] = target: Homeobox protein Hox-A13 (Mus musculus) (UniProt Q62424); test: inhibitors of HoxA13-DNA binding, primary screen, biochemical, fluorescence polarization, labeled oligonucleotide (AID 1185); settings: 15 min, higher = more signal, called active from +8 up or from −8 down
[14] = inhibitors of hydroxyurea-induced Chk1 phosphorylation, primary screen, imaging, HeLa, phospho-Chk1 antibody, percent positive cells (AID 1186); settings: hydroxyurea-induced phospho-Chk1 immunofluorescence imaging, higher = more signal
[15] = inhibitors of hydroxyurea-induced Chk1 phosphorylation, primary screen, imaging, HeLa, phospho-Chk1 nuclear intensity (AID 1187); settings: hydroxyurea-induced phospho-Chk1 immunofluorescence imaging, higher = more signal

Chain of E3 ubiquitin-protein ligase XIAP (Homo sapiens) (P98170 whole entry, looked up): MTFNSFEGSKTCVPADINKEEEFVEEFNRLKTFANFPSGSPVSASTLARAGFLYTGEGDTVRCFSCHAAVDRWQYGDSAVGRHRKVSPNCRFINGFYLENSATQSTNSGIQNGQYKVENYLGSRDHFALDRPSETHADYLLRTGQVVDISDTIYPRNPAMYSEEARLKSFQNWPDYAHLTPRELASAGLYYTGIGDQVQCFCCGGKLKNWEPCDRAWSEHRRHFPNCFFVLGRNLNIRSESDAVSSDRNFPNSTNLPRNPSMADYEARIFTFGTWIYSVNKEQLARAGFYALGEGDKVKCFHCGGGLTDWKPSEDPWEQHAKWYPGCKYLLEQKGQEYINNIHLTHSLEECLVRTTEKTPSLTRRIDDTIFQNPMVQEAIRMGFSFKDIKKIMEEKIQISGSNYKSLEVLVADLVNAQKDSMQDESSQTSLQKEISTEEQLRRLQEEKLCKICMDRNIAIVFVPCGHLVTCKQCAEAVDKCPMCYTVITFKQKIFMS
Chain of Dihydroorotate dehydrogenase (quinone), mitochondrial (Plasmodium falciparum (isolate 3D7)) (Q08210 whole entry, looked up): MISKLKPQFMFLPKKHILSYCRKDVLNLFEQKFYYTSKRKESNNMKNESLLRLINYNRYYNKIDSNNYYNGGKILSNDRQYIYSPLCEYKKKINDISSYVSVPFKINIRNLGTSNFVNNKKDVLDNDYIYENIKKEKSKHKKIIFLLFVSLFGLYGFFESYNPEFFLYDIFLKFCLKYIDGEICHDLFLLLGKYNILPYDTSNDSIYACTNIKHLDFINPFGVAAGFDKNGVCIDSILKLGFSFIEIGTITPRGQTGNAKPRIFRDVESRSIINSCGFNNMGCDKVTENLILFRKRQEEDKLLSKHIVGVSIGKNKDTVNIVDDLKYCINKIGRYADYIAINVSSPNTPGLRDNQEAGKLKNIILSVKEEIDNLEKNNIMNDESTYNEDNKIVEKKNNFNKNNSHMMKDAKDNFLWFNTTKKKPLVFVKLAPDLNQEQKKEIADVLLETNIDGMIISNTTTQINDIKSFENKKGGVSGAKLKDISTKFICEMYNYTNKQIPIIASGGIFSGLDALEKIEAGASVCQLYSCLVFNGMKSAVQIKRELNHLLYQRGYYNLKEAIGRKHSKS
Chain of Homeobox protein Hox-A13 (Mus musculus) (Q62424 whole entry, looked up): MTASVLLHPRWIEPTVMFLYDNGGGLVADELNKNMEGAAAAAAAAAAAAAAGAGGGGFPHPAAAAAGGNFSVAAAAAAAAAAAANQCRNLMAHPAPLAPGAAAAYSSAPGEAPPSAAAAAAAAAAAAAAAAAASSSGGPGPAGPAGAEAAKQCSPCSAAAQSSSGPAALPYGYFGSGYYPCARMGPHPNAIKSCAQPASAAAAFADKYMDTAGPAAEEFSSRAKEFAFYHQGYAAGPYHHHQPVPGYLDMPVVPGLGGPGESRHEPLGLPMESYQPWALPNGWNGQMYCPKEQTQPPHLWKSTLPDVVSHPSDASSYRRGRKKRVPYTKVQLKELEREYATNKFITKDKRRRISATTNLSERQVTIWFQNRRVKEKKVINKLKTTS

SMILES | z-score [1] | z-score [2] | z-score [3] | composite z-score [4] | z-score [5] | z-score [6] | z-score [7] | z-score [8] | z-score [9] | composite z-score [10] | composite z-score [11] | composite z-score (XIP peptide (Xip251-270)) | z-score [12] | z-score [13] | z-score [14] | z-score [15]
COC(=O)[C@@]1(Cc2ccccc2)[C@H]2c3cc(C(=O)N(C)C)n(Cc4ccc(C)o4)c3C[C@H]2CN1C(=O)c1ccccc1 | -0.98 | 1.51 (inactive) | -3.41 (inactive) | -2.93 (inactive) | 3.55 (inactive) | 1.25 (inactive) | -0.513 (inactive) | -1.08 (inactive) | -3.13 | 0.696 | 0.681 (inactive) | -0.523 | -1.81 | 0.0385 (inactive) | 1.19 (inactive) | 0.841 (inactive)
C#CCN([C@@H](Cc1ccccc1)C(=O)OC)[C@@H](/C=C/C1CC1)[C@H](O)Cc1ccccc1 | 0.454 | -0.0746 (inactive) | 1.4 (inactive) | -0.371 (inactive) | -0.189 (inactive) | 0.0421 (inactive) | -0.622 (inactive) | 0.03 (inactive) | 0.659 | -0.175 | -0.0272 (inactive) | -0.194 | -1.12 | -6.42 (inactive) | -0.121 (inactive) | 0.134 (inactive)
[N-]=[N+]=Nc1ccccc1C[C@@]1(C(N)=O)N=C(c2ccc(OCCCO)cc2)O[C@@H]1c1ccccc1N=[N+]=[N-] | 0.212 | -3.3 (inactive) | -0.902 (inactive) | -0.652 (inactive) | 0.0405 (inactive) | -0.739 (inactive) | 0.891 (inactive) | -0.174 (inactive) | -0.76 | -0.112 | 1.28 (inactive) | 0.763 | -2.67 | -5.05 (inactive) | -0.0618 (inactive) | 0.233 (inactive)
[N-]=[N+]=NCc1ccccc1[C@@H]1OC(c2ccc(OCCCO)cc2)=N[C@]1(CCS(=O)(=O)c1ccccc1)C(=O)O | -0.274 | -0.577 (inactive) | -0.906 (inactive) | 0.456 (inactive) | -0.0583 (inactive) | 0.275 (inactive) | -0.447 (inactive) | 0.0549 (inactive) | -1.4 | 0.0537 | 0.573 (inactive) | 0.964 | 0.692 | -4.86 (inactive) | 0.162 (inactive) | 0.23 (inactive)
CCCCC(=C=CC[C@H](O)c1ccc(OCCO)cc1)CCO | -0.0738 | -2.31 (inactive) | -0.149 (inactive) | -0.32 (inactive) | 0.154 (inactive) | -0.162 (inactive) | -1.28 (inactive) | -1.06 (inactive) | 0.0466 | 0.0365 | 0.0643 (inactive) | 0.256 | -1.17 | -4.31 (inactive) | -0.373 (inactive) | -0.317 (inactive)
O=C(O)[C@@H]1C[C@@H]2C(=O)N3CCC[C@H]3C(=O)N2[C@@H]1c1ccc(O)cc1 | -0.155 | -1.8 (inactive) | -0.695 (inactive) | -1.7 (inactive) | 1.03 (inactive) | -0.113 (inactive) | 0.437 (inactive) | -0.535 (inactive) | 0.16 | 0.0721 | 0.543 (inactive) | 0.906 | -1.37 | 1.66 (inactive) | 0.959 (inactive) | 1.08 (inactive)
C=C(/C(=C/C[C@H](OC(=O)c1ccncc1)c1ccc(CO)o1)c1cnc2ccccc2c1)C(C)C | -0.0499 | -1.2 (inactive) | -0.0537 (inactive) | -7.44 (inactive) | 1.16 (inactive) | 0.481 (inactive) | 0.586 (inactive) | 0.0868 (inactive) | 0.601 | -0.0749 | 0.276 (inactive) | 0.647 | -0.137 | -5.42 (inactive) | -0.282 (inactive) | -0.39 (inactive)
CN(C)C(=O)[C@]1(Cc2ccccc2CN=[N+]=[N-])N=C(c2ccc(OCCCO)cc2)O[C@@H]1c1ccccc1 | 0.747 | -0.948 (inactive) | -0.535 (inactive) | -0.366 (inactive) | -0.137 (inactive) | 0.787 (inactive) | 0.294 (inactive) | -0.296 (inactive) | -1.16 | -0.127 | 0.908 (inactive) | 0.738 | -2.78 | -6.11 (inactive) | -0.52 (inactive) | -0.266 (inactive)
COC(=O)C1(CC(C)C)C=C2C(=C(c3ccccc3)C(=O)C2C)CN1 (centres undefined) | -1.21 | 0.397 (inactive) | -2.14 (inactive) | -1.58 (inactive) | 0.647 (inactive) | 0.168 (inactive) | -0.33 (inactive) | 0.208 (inactive) | -1.27 | -0.0133 | -0.213 (inactive) | 0.758 | -0.104 | -7.47 (inactive) | -0.563 (inactive) | -1.13 (inactive)
CS(=O)(=O)CCOC(=O)C1=CC(CCCO)=CC(c2ccc(CN3CCCC3)cc2)N(Cc2sc3ccccc3c2Cl)C=C1C(=O)OCCS(C)(=O)=O (centres undefined) | -0.518 | -2.76 (inactive) | -0.0646 (inactive) | -0.449 (inactive) | -0.259 (inactive) | 0.34 (inactive) | 0.285 (inactive) | 0.309 (inactive) | -0.0127 | -0.247 | 0.814 (inactive) | 0.746 | -3.03 | 1.07 (inactive) | 0.316 (inactive) | 0.969 (inactive)
CCCC=C(CCC)[C@@H](NC(=O)c1cccs1)c1ccc(C(=O)OC)cc1 | 0.756 | 1.07 (inactive) | 0.645 (inactive) | 0.519 (inactive) | -0.94 (inactive) | -0.27 (inactive) | 0.204 (inactive) | -0.814 (inactive) | 0.429 | -0.031 | -0.185 (inactive) | 0.285 | -0.417 | -0.907 (inactive) | -0.255 (inactive) | -0.354 (inactive)
CC(C)c1ccc(NN2C(C(O)c3ccc(F)cc3)C=CC3C(=O)N(c4ccccc4)C(=O)C32)cc1 (centres undefined) | -0.0361 | -2.21 (inactive) | -1.25 (inactive) | 0.319 (inactive) | 1.36 (inactive) | 0.737 (inactive) | -0.159 (inactive) | 0.127 (inactive) | -0.895 | -0.226 | 0.344 (inactive) | 0.774 | -0.344 | -1.93 (inactive) | 0.51 (inactive) | 0.374 (inactive)
CO[C@H]1O[C@H](CO)[C@@H](OC(=O)Nc2ccc(Br)cc2)[C@@H]2OC(=O)[C@@H](Cc3ccccc3)C/C=C/C[C@H](Cc3ccccc3)C(=O)O[C@@H]12 | -1.2 | -0.0671 (inactive) | -3.25 (inactive) | -1.25 (inactive) | 0.193 (inactive) | 1.59 (inactive) | 0.547 (inactive) | 0.347 (inactive) | -4.07 | 0.289 | 0.491 (inactive) | 0.693 | -0.683 | -1.27 (inactive) | -0.324 (inactive) | 0.406 (inactive)
CCCC=C(CCC)[C@@H](NS(=O)(=O)CC12CCC(CC1=O)C2(C)C)c1ccc(C(=O)OC)cc1 (some centres undefined) | 0.602 | 0.484 (inactive) | 0.16 (inactive) | -0.929 (inactive) | 0.756 (inactive) | -0.721 (inactive) | 0.0384 (inactive) | -0.572 (inactive) | -0.123 | -0.102 | -0.341 (inactive) | 0.316 | -0.384 | -2.11 (inactive) | -0.225 (inactive) | -0.276 (inactive)
CCCC=C(CCC)[C@@H](NC(=O)C(C)(C)C)c1ccc(C(=O)OC)cc1 | 1.35 | 1.3 (inactive) | -0.0387 (inactive) | 0.0907 (inactive) | 0.122 (inactive) | 1.17 (inactive) | -0.187 (inactive) | 0.0571 (inactive) | -0.0244 | -0.34 | 0.158 (inactive) | -0.227 | -1.47 | -0.168 (inactive) | -0.75 (inactive) | -0.977 (inactive)
COC(=O)C1=CC(CCCO)=CC(c2ccc(CN3CCCC3)cc2)N(Cc2cccc(OC(F)(F)F)c2)C=C1C(=O)OC (centres undefined) | -0.721 | -1.54 (inactive) | -0.728 (inactive) | -2.65 (inactive) | -0.407 (inactive) | -0.287 (inactive) | 0.509 (inactive) | 0.701 (inactive) | -0.529 | 0.166 | 1.68 (inactive) | 0.677 | -2.09 | -5.07 (inactive) | -0.268 (inactive) | -0.184 (inactive)
CN1C(=O)C2C=CC(C(O)c3cccn3C)N(Nc3ccc([N+](=O)[O-])cc3[N+](=O)[O-])C2C1=O (centres undefined) | -0.929 | 1.1 (inactive) | -1.76 (inactive) | -0.145 (inactive) | 0.667 (inactive) | 0.407 (inactive) | -0.314 (inactive) | -0.119 (inactive) | -1.34 | -0.354 | -0.438 (inactive) | -0.564 | 0.69 | -5.85 (inactive) | 0.769 (inactive) | 0.127 (inactive)
COc1cccc(C)c1NC(=O)O[C@H]1[C@H](OC(=O)Nc2ccccc2-c2ccccc2)[C@H](OC(=O)Nc2ccccc2-c2ccccc2)[C@@H](OC)O[C@@H]1CO | -0.589 | -0.342 (inactive) | -1.13 (inactive) | -0.0569 (inactive) | 1.11 (inactive) | 1.25 (inactive) | -0.469 (inactive) | 0.0517 (inactive) | -0.575 | 0.248 | 0.201 (inactive) | 0.729 | -2.51 | -1.28 (inactive) | -0.8 (inactive) | -1.12 (inactive)
CCOC(=O)C1=C[C@@H](C(C)(C)C)N(S(=O)(=O)c2ccc(C)cc2)[C@H]1c1cccc2ccccc12 | -0.433 | 3.26 (inactive) | -0.835 (inactive) | 0.716 (inactive) | 0.312 (inactive) | 3.01 (inactive) | -0.624 (inactive) | -0.511 (inactive) | -2.66 | 0.307 | -0.247 (inactive) | 0.236 | -1.93 | 0.961 (inactive) | 0.721 (inactive) | 0.521 (inactive)
